Test [1] has as its target Protein Mdm4 (Homo sapiens) + E3 ubiquitin-protein ligase Mdm2 (Homo sapiens) (UniProt O15151+Q00987). The test can be described thus: human Mdm2/MdmX binding disruption – cell-based, luminescence, single concentration, set 2, confirmation (AID 504601;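 active = mean inhibition of the luminescence signal across two replicates at or above 26 percent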). The conditions noted are these: SaOS-2 split-luciferase Mdm2/MdmX complementation, at 8 µM, stronger effect = higher value.
The target in test [2] is Tumor necrosis factor receptor superfamily member 10B (Homo sapiens) (UniProt O14763). The test can be described thus: viability loss of caspase-8 NB7 cells with TRAIL – with/without TRAIL, luminescence panel, confirmation (AID 651596; in the data active = activity above about 50%). The conditions noted are these: NB7 neuroblastoma + caspase-8, TRAIL sensitization, NB7 Caspase-8, with TRAIL, mean of runs, at 10 µM, stronger effect = higher value.

Experiment in test [3]: as above
The conditions noted are these: NB7 neuroblastoma + caspase-8, without TRAIL, NB7 Caspase-8, without TRAIL, mean of runs, at 10 µM.

Test [4] has as its target Tumor necrosis factor receptor superfamily member 10B (Homo sapiens) (UniProt O14763). The test can be described thus: compound enhancement of TRAIL-induced cell killing – NB7 cells plus caspase-8, luminescence, panel, dose response (AID 652002). The conditions noted are these: NB7 neuroblastoma +caspase-8, TRAIL sensitization, luminescence viability, NB7+Caspase-8, with TRAIL, run 1; at 12.5 µM (top of the series).

For test [5] the target is unchanged. The description is as above. The conditions noted are these: NB7 neuroblastoma +caspase-8, TRAIL sensitization, luminescence viability, NB7+Caspase-8, with TRAIL, run 2; at 12.5 µM (top of the series).
Experiment in test [6]: as above
The conditions noted are these: NB7 neuroblastoma +caspase-8, no TRAIL, compound-alone cytotoxicity counter-screen, luminescence viability, NB7+Caspase-8, run 1; at 12.5 µM (top of the series) unless noted. (In general: The purpose of a counterscreen is to sort out artefacts and off-target activity.)

Experiment in test [7]: as above
The conditions noted are these: NB7 neuroblastoma +caspase-8, no TRAIL, compound-alone cytotoxicity counter-screen, luminescence viability, NB7+Caspase-8, run 2; at 12.5 µM (top of the series) unless noted.

The nature of test [8]: apoptosome-driven caspase-3 activation blockers – biochemical, fluorescence, DEVD-Rh110, 20 µM, confirmation (AID 504614).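 Note: plate controls were DMSO wells for no effect and DEVD-CHO caspase inhibitor control wells for full effect.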 The conditions noted are these: reconstituted apoptosome, caspase-3 DEVD-Rh110 fluorescence; at 20 µM; stronger effect = higher value.
Test [9] is described as follows: detection-step artefacts after completed caspase reaction – biochemical, fluorescence, Rh110, 20 µM, artefact control for Apaf-1 inhibitor project, confirmation (AID 504615;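 active = signal rise of 40% or more at 20 µM, treated as a fluorescence artifact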). The conditions noted are these: quenched caspase reaction, at 20 µM, stronger effect = higher value.
Test [10] can be described thus: HIF-2a driven luciferase blockers, single dose – luminescence, 786-0 RCC cells, confirmation (AID 651580;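 active = mean inhibition across four replicates of at least 40 percent at the single tested concentration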). The conditions noted are these: HIF-2a luciferase reporter luminescence, overnight, at 18.8 µM, stronger effect = higher value.
A short description of test [11]: HIF-1a luciferase reporter signal reduction – MiaPaCa-2 cells, single concentration, counter-screen for HIF-2a inhibitor project, confirmation (AID 651589;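 active = mean inhibition of the reporter signal across four replicates at the single tested dose of 50% or more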). The conditions noted are these: MiaPaCa-2 HIF-1a luciferase reporter, desferoxamine, overnight; at 18.8 µM; stronger effect = higher value. For orientation: In a reporter assay the amount or activity of a reporter protein is the signal.

Test [12] can be described thus: fluorescence interference of Apaf-1 inhibitor hits, dose response, artefact control for Apaf-1 inhibitor project (AID 588538; call rule not given here). The conditions noted are these: fluorescence interference counterscreen, Apaf-1 assay format.
Test [13] is described as follows: Brca1-Bard1 BiLC signal decrease – luminescence, single concentration, counter-screen for Mdm2/MdmX interaction inhibitor project, confirmation (AID 504668; call rule not given here). The conditions noted are these: Brca1/Bard1 bimolecular luciferase complementation counterscreen, at 8 µM, stronger effect = higher value.

Some of the results follow. Calls of active or inactive are those of the source.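 Rule for the calls, unless noted: active = mean inhibition of at least 40% at 20 µM; inactive = the rest.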

Tumor necrosis factor receptor superfamily member 10B (Homo sapiens), sequence (O14763 whole entry, looked up): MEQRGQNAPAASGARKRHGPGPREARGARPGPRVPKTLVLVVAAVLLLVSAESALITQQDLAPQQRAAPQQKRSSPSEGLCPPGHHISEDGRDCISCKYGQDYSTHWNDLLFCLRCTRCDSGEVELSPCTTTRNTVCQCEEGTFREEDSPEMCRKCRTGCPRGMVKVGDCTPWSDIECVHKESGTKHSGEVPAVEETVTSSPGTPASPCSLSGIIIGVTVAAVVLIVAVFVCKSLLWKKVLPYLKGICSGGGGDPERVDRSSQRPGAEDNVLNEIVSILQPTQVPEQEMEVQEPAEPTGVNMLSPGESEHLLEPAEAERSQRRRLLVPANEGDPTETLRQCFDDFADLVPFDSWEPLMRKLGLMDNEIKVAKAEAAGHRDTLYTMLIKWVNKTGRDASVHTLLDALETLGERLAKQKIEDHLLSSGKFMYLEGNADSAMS
Protein Mdm4 (Homo sapiens) + E3 ubiquitin-protein ligase Mdm2 (Homo sapiens), sequence (O15151 whole entry, looked up): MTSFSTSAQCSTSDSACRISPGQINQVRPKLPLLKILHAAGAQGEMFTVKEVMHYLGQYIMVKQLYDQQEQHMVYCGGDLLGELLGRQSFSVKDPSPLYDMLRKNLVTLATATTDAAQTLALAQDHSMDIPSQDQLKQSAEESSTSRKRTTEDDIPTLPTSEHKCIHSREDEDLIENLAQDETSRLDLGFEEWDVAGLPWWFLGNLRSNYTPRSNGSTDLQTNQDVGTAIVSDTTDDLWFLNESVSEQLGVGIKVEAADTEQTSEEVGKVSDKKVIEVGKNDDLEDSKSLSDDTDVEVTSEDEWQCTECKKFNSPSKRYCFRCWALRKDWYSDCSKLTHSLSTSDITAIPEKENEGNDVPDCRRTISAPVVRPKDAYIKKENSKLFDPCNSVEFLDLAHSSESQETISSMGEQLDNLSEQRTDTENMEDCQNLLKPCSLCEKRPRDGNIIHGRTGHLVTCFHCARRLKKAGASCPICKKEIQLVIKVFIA
Protein Mdm4 (Homo sapiens) + E3 ubiquitin-protein ligase Mdm2 (Homo sapiens), sequence (Q00987 whole entry, looked up): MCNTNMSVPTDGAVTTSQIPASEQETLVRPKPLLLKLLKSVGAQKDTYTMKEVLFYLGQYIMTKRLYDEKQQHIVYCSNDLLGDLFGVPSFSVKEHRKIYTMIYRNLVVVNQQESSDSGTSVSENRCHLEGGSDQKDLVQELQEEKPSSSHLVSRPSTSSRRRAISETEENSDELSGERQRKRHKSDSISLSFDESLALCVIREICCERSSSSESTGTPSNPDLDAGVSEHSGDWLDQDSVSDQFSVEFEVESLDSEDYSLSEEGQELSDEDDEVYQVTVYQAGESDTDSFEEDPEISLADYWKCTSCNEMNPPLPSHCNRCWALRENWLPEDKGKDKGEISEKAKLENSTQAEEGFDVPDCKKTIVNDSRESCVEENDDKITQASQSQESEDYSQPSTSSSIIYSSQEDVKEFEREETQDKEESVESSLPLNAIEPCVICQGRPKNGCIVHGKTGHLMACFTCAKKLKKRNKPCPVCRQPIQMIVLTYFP

Usually inhibition stands for the change of the read-out against control, counted positive when it falls. Turning to `COc1cc(NC(=O)c2[nH]cnc2C(N)=O)cc(C(=O)Nc2cccc(C(F)(F)F)c2)c1`, the inhibition in test [1] is 101% (active). Further, the results for the activity in test [2] and in [3] were 86.1% and 53.4%, respectively. Besides, the activity, % sensitization was 36.3% in test [4], 52.5% in [5], 5.71% in test [6] and 43.7% in test [7].

Consider `CC1=NN(c2ccc(Cl)c(C(=O)O)c2)C(=O)/C1=C/c1ccc(-c2ccccc2[N+](=O)[O-])o1`, for which the inhibition in test [8] is 16.8% (inactive). The activation (fluorescence interference) in test [9] is 6.42% (inactive).

Take `COc1ccc(NC(=O)CN(Cc2ccccc2)S(C)(=O)=O)cc1OC`: in [8], the inhibition was 3.82% (inactive). In test [9], the activation (fluorescence interference) is 2.48% (inactive).

For the compound `Cc1ccc2nc(N3CCN(C(=O)c4ccco4)CC3)sc2c1`, in [8], the inhibition is 15.7% (inactive). In addition, the activation (fluorescence interference) in test [9] is -1.75% (inactive).

With `CCN1C(=NCc2ccc(OC)cc2)N[C@@H](CCc2ccccc2)[C@H](C(=O)NCc2ccc(OC)cc2)[C@H]1C`, the inhibition in test [8] was 4.13% (inactive). For the same compound, the activation (fluorescence interference) in [9] is 7.82% (inactive).

With `CCC(=O)Nc1c(S(=O)(=O)c2ccccc2)c2nc3ccccc3nc2n1Cc1ccccc1`, in test [8], the inhibition was 16.3% (inactive). For the same compound, the activation (fluorescence interference) in test [9] was -0.44% (inactive).

`Cc1[nH]c(=O)c(C(=O)/C=C/c2ccccc2)c2c1CCCC2`: the inhibition in test [1] was 103% (active); in test [10], 81.1% (active); in test [11] it was 105% (active).

On to `C#CCOCCOCCOCCNc1nc(N2CCN(C(=O)CCCCCCCCCCNC(=O)[C@H](CCCCN)n3cc(C)nn3)CC2)nc(N2CCN(C(=O)CCCCCCCCCCNC(=O)[C@H](CO)n3cc(CCCSC)nn3)CC2)n1`, for which the inhibition in test [8] was 4.3% (inactive). The activation (fluorescence interference) in test [9] was 3.38% (inactive).

`Cc1ccsc1/C=N/NC(=O)Cc1cc(=O)[nH][nH]1`: the inhibition in test [8] is 17.5% (inactive). The activation (fluorescence interference) in test [9] is 8.37% (inactive).

As for `CCN(CC)CCOc1ccc2c(c1)C(=NNC(=O)c1ccccn1)c1cc(OCCN(CC)CC)ccc1-2`, the inhibition in [8] is 56.1% (active). The activation (fluorescence interference) in test [9] is 15.8% (inactive).

As to `CCN(CC(=O)NCc1cccs1)C(=O)c1cccc(S(=O)(=O)Nc2ccccc2OC)c1`, in [8], the inhibition was 36.9% (inactive). Moreover, in test [9], the activation (fluorescence interference) was -3.02% (inactive).

The IC50 is the midpoint of a concentration-inhibition curve. As to `CCCCCCc1cc2cc(-c3nnc(-c4ccccc4)o3)c(=O)oc2cc1O`, the inhibition in test [8] is 76% (active). Besides, the activation (fluorescence interference) in test [9] was 7.27% (inactive). In addition, in [12], the IC50 is > 100 µM (inactive).

`COc1ccc(C(CNC(=O)c2ccc(S(=O)(=O)Nc3ccccc3F)cc2)N(C)C)cc1` (configuration not stated): the inhibition in [8] is 43.8% (active). Further, the activation (fluorescence interference) in [9] is -0.45% (inactive). Besides, the IC50 in test [12] is > 100 µM (inactive).

Turning to `CN1CCN(c2ccccc2NC(=O)COc2ccc(C3CCCCC3)cc2)CC1`, the inhibition in test [8] was 7.86% (inactive). For the same compound, the activation (fluorescence interference) in [9] is 2.41% (inactive).

Regarding `Cc1cc(N2CCCC2)ccc1NC(=O)COc1ccc(Cl)cc1`, the inhibition in test [8] was 28.9% (inactive). The activation (fluorescence interference) in [9] was 1.52% (inactive).

Take `CCCCCCCCCCOC(=O)Cn1c(COc2cccc(OC)c2)[n+](C)c2ccccc21`: the figures for the inhibition in test [8] and in test [13] were 74.8% (active) and 31.2% (active), respectively. Also, the activation (fluorescence interference) in test [9] was 23% (inactive). In addition, the IC50 in test [12] was > 100 µM (inactive).

`CCc1ccc(CNC(=O)C2CCN(c3nnc(C)c4c(C)n(-c5ccc(C)cc5)nc34)CC2)cc1`: the inhibition in test [8] is 13.2% (inactive); in test [13], 23.7% (active); in [10], -2.57% (inactive); in test [11], 20.1% (inactive). Further, the activation (fluorescence interference) in test [9] was 0.21% (inactive).

`C#CCOCCOCCOCCNc1nc(N2CCN(C(=O)C([C@@H](C)O)n3cc([C@@H](N)CCCCN)nn3)CC2)nc(N2CCN(C(=O)[C@H](CCCCN)n3cc(CN)nn3)CC2)n1` (some centres not stated): the inhibition in test [8] is 1.31% (inactive). The activation (fluorescence interference) in test [9] is -7.33% (inactive).

`COc1ccccc1C1C(C#N)=C(N)Oc2c1c(-c1ccccc1)nn2-c1ccccc1` (configuration not stated): in test [8], the inhibition is 19.9% (inactive). Moreover, the activation (fluorescence interference) in test [9] is 5.51% (inactive).

As for `O=C1NNC(c2ccccc2)=N/C1=C\c1ccc(Cl)cc1`, the inhibition in [8] was 43.9% (active). Besides, the activation (fluorescence interference) in [9] was 7.08% (inactive). Also, in [12], the IC50 is > 100 µM (inactive).

For `O=c1cc(N2CCCCC2)c(-c2ccccc2)nn1Cc1cccc(F)c1`, in test [8], the inhibition is 18.3% (inactive). Moreover, the activation (fluorescence interference) in [9] was 9.4% (inactive).

For `O=C(N/N=C\c1cccnc1)c1cc(-c2ccccc2)nc2c(Cl)cccc12`, the inhibition in [8] was 11.8% (inactive). Besides, the activation (fluorescence interference) in [9] was 2.87% (inactive).

On to `O=C(CCCN1CCc2[nH]c3ccc(F)cc3c2C1)c1ccc(F)cc1`, for which, in test [8], the inhibition was 65.3% (active). The activation (fluorescence interference) in test [9] was 4.85% (inactive). The IC50 in [12] was > 100 µM (inactive).

`C#CCOCCOCCOCCNc1nc(N2CCN(C(=O)CCCCCCCCCCNC(=O)Cn3cc(CCCCCN)nn3)CC2)nc(N2CCN(C(=O)CCCCCCCCCCNC(=O)[C@H](CO)n3cc(CCCSC)nn3)CC2)n1`: the inhibition in test [8] is 60.8% (active). In addition, the activation (fluorescence interference) in [9] was 4.21% (inactive). Moreover, the IC50 in [12] is > 100 µM (inactive).

Turning to `C(=N/Nc1cc(N2CCOCC2)nc(N2CCOCC2)n1)/c1ccccc1`, the inhibition in test [8] was 27.8% (inactive). Moreover, the activation (fluorescence interference) in test [9] was 2.85% (inactive).

`O=C(Cc1cc(=O)[nH][nH]1)N/N=C/c1ccccc1[N+](=O)[O-]`: the inhibition in test [8] is 5.01% (inactive). For the same compound, the activation (fluorescence interference) in test [9] is 0.43% (inactive).

For `CCCC[C@@H]1CN=C(N)N1CCc1cc(C(F)(F)F)cc(C(F)(F)F)c1`, the inhibition in test [8] is 11.5% (inactive). Besides, in test [9], the activation (fluorescence interference) is 3.05% (inactive).

Regarding `CC(NC(=O)c1ccccc1SCC(=O)N1CCCC1)c1ccccc1` (configuration not stated), the inhibition in test [8] was 22.9% (inactive). Besides, in [9], the activation (fluorescence interference) was -8.17% (inactive).

`Cc1[nH]n(-c2ccccc2)c(=O)c1/C=N/NC(=O)c1ccoc1C`: the inhibition in test [8] is 62% (active). Also, the activation (fluorescence interference) in test [9] is -3.23% (inactive). For the same compound, the IC50 in test [12] is > 100 µM (inactive).

`Oc1ccc(N=Cc2c(O)ccc3ccccc23)cc1`: the inhibition in test [8] is 19.4% (inactive). In addition, the activation (fluorescence interference) in [9] was 0.51% (inactive).

As for `c1ccc(CSc2nnc(-c3ccco3)c(-c3ccco3)n2)cc1`, the inhibition in test [8] was 29.4% (inactive). In addition, the activation (fluorescence interference) in [9] is 6.26% (inactive).

On to `COc1ccc(S(=O)(=O)/N=C2\C=C(NS(=O)(=O)c3ccccc3)C(=O)c3ccccc32)cc1`, for which the inhibition in [8] was 52.3% (active). The activation (fluorescence interference) in [9] was -7.09% (inactive). In [12], the IC50 was > 100 µM (inactive).
